Compound activity as filed in PubChem BioAssay.
The list is not random: actives were taken first. Their share in the collection is about 3%.
TrxR1 substrate: substrates of rat thioredoxin reductase 1. purified TrxR1 substrate turnover, NADPH consumption readout. O89049. 390,000 tested, 0.01% active. AID 588456. Potency, µM (highest dose often 114 µM), without a hit: at the highest dose activity change, negative = substrate turnover; note: % is set by controls: 0 for no effect and ±100 for the full control effect; nearly all actives have a fitted effect of over 50% in size
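Rat TrxR1, dispensed at 90 nM, was prereduced with 400 uM NADPH (final) for 5 min at ~22 deg C, then incubated with compound 15 min before 400 uM selenite. A first-read NADPH fluorescence drop versus no-compound background flagged substrates.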
TrxR1 inh: blocks rat thioredoxin reductase 1. Potency, µM (top dose mostly 114 µM), inactives show at the top dose activity change, negative = inhibition, actives largely listed as inhibitors. recombinant rTrxR1, NADPH fluorescence consumption, selenite substrate. AID 588453. O89049. 390,000 tested, 1% active; note: % is set by controls: 0 for no effect and ±100 for the full control effect; nearly all actives have a fitted effect of over 65% in size
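Rat TrxR1 (90 nM in the dispensed reagent) was pre-reduced with 400 uM NADPH for 5 min at room temperature, then incubated with compound for 15 min. After 400 uM selenite was added, NADPH fluorescence (Ex 340/Em 450 nm) was followed for 8 min.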
GALK inh: galactokinase (human) inhibition; P51570; Purified GALK, Kinase-Glo residual ATP luminescence; Potency, µM (highest dose often 57.5 µM), for the others: top-dose activity change, negative = inhibition, most hits filed as inhibitors; 270,000 tested, 0.007% active; AID 1868; note: % is set by controls: 0 for no effect and ±100 for the full control effect
Target sequence (P51570 whole entry, looked up): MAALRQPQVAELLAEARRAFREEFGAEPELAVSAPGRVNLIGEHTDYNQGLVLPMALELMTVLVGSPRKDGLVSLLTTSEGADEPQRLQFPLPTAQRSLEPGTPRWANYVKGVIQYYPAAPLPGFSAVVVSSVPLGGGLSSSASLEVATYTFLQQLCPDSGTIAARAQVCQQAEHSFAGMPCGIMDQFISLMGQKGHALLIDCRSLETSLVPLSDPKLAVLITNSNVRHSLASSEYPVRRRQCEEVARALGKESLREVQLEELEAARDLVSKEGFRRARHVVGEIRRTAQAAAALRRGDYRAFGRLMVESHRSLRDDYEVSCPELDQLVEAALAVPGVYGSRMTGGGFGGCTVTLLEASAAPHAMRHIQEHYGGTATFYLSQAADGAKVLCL
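Galactose (100 uM) and ATP (35 uM) were turned over by 5 nM GALK for 1 h at RT. Kinase-Glo Plus then converted the remaining ATP into a luminescent signal.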
Nrf2 ARE act: activates Nrf2 signaling | AREc32 ARE-luciferase reporter (MCF7-derived line), luminescence, 24 h | Potency, µM (series often up to 46.1 µM), for the others: top-dose activation, hits mostly activators | 410,000 tested, 0.31% active; note: % of control where 0% means no effect; nearly all actives have a fitted effect of over 65% in size
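Steps: seed AREc32_Fluc cells (1000/well, 5% FBS OPTI-MEM); incubate overnight at 37 deg C; add 23 nL compound; incubate 24 hr; add Steady-Glo; hold 30 min RT; read luminescence.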
A549 viability: kills or reduces viability of A549 cells in Nrf2 counter-screen. A549 ARE-Fluc cells, CellTiter-Fluor viability, 18-24 h. Potency, µM (highest dose often 46 µM), without a hit: at the top dose activity change, negative = cytotoxicity, actives largely listed as inhibitors. 390,000 tested, 0.16% active. AID 504648; note: % is set by controls: 0 for no effect and ±100 for the full control effect
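Cytotoxicity counterscreen: CellTiter-Fluor fluorescence was measured in A549 ARE_Fluc cells after 18-24 h of compound exposure in a concentration series. The subsequent BugLite luminescent read reports ARE-luciferase activity.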
Nrf2 inh: blocks Nrf2 signaling. A549 ARE-Fluc reporter, luciferase luminescence, 18-24 h. Potency, µM (top dose mostly 46 µM), without a hit: at the top dose activity change, negative = inhibition, most hits filed as inhibitors. 360,000 tested, 2.1% active; note: % is set by controls: 0 for no effect and ±100 for the full control effect; nearly all actives have a fitted effect of over 60% in size
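Cells were seeded and rested 2 h, then exposed to compounds for 18-24 h. CellTiter-Fluor was read first as a viability measure. BugLite was added 15 min before the final luminescent read of ARE-luciferase activity in A549 cells.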
* hit, by the source's call; ? = inconclusive; · = no result shown; [ ] = another dose, or the depositor's remark. Calls come from the whole dose curve; as a rule, active = well fitted curve in the direction sought with a large enough effect; inconclusive = small, poorly fitted or top-dose-only effect, or another doubt; inactive = no such curve, though single readings can be large; an effect the other way counts as inactive or inconclusive. Potency is the fitted concentration of half-maximal effect.

SMILES	TrxR1 substrate	TrxR1 inh	GALK inh	Nrf2 ARE act	A549 viability	Nrf2 inh
CN(CCOC(=O)/C=C/c1ccco1)Cc1ccccc1	-1%	45µM*	0%	?	-7%	0%
COc1cccc2cc(C(=O)C3=C(O)C(=O)N(CCN4CCOCC4)C3c3ccc(C)o3)oc12 (stereo not given)	-12%	79µM*	0%	?	-4%	3%
COc1ccccc1C1C=C(c2ccc(F)cc2)Nc2nc(-c3ccc(Cl)cc3)nn21 (stereo not given)	1%	18%	·	4%	3%	?
O=C(Nc1cc(Cl)ccc1-n1cncn1)c1ccc([N+](=O)[O-])o1	-1%	-18%	·	13µM*	-5%	10%
C/C(=N\Nc1nc2c(s1)CCCC2)c1ccccc1	-6%	50µM*	-5%	11%	-13%	?
C[C@@H]1CC=C[C@@H]2[C@H]1C(=O)N(Cc1ccccc1)[C@H]2c1cccc(Br)c1	-2%	11%	·	0%	-5%	14%
CCOc1ncccc1C(=O)NNC(=O)c1ccc(NS(=O)(=O)c2cccs2)cc1	-12%	-12%	·	2.5µM*	0%	2%
Cc1cccc(N2C(=O)CC(Sc3ccccc3C(=O)O)C2=O)c1 (stereo not given)	-3%	56µM*	2%	6%	6%	7%
O=C(/C=C/c1ccccc1)CCN1CCCCC1	-5%[57.1 µM]	?	·	?	-9%	6%
CCn1nc(C)c(C(=O)Nc2cc(Oc3cc(C)cc(C)c3)cc([N+](=O)[O-])c2)c1C	-11%	2%	0%	2%	?	21µM*
COc1cc(NC(=O)CN2c3cccc4cccc(c34)S2(=O)=O)cc(OC)c1OC	9%[57.1 µM]	-14%[57.1 µM]	1%	3%	-12%	23µM*
Cc1cccc(N2CCN(C(=O)c3ccc4c(c3)N(Cc3cccc(Cl)c3)C(=O)c3ccccc3S4=O)CC2C)c1 (stereo not given)	3%[57.1 µM]	30%[57.1 µM]	·	3%	-1%	·
Cc1ccc(NC(=O)CSc2ccccc2NC(=O)c2ccccc2)cc1Cl	14%	17%	0%	4%	-23%	?
O=c1cc(O)c2ccc(O)cc2o1	29%[57.1 µM]	10%[57.1 µM]	3%	-2%	-8%	-30%
C=C1CCC2C(C)(C)[C@H](O)CC[C@@]2(C)[C@@H]1COc1cc(=O)oc2ccccc12 (stereo not given in full)	-13%	-8%	·	-2%	?	?
CCc1ccc(/C=C/C(=O)C2C(=O)c3ccccc3C2=O)cc1	-20%	-21%	-2%	2%	-30%	?
Cc1ccccc1NC(=O)c1c(C)oc2ccc(O)c(CN3CCCCCC3)c12	2%	-4%	·	4%	-4%	?
NNc1nc2sc3c(c2c(=O)n1Cc1ccccc1)CCC3	5%[57.1 µM]	15%[57.1 µM]	0%	0%	2%	10%
CCOCCOC(=O)c1[nH]c2c(c1C)C(=O)CC(c1cc(OC)c(OC)c(OC)c1)C2 (stereo not given)	6%[57.1 µM]	8%[57.1 µM]	2%	1%	-8%	23µM*
O=C(CC1SC(N2CCCCC2)=NC1=O)Nc1cccc(C(F)(F)F)c1 (stereo not given)	-4%	-1%	-1%	2%	-11%	21µM*
O=C(Nc1cccc([N+](=O)[O-])c1)c1ccc(-c2ccccc2)cc1	-23%[57.1 µM]	9%[57.1 µM]	1%	0%	4%	2%
CC[N+]1(C)CCC(O)(/C=C/c2ccccc2)C(C(=O)/C=C/c2ccccc2)C1 (stereo not given)	11%[11.4 µM]	0.32µM*	·	?	-7%	-9%
CC(C)(C)C(=O)Nc1ccc(-c2nc3ccccc3s2)cc1	-3%	-8%	·	-3%	1%	2.6µM*
O=C(Nc1nc2n(n1)C(c1ccccc1)C=C(c1ccccc1)N2)c1ccccc1 (stereo not given)	10%	56µM*	·	0%	20%	?
Cc1cccc(C(=O)Nc2cccc(-c3ccc4nncn4n3)c2)c1	5%	17%	-1%	3%	0%	12µM*
